The panel holds about 79,000 compounds, 15% with a hit somewhere; the sample as a whole holds those more often. Values without a mark were called inactive. The source made the active and inactive calls. Cut-off read from the data, not from the text of the source: active = growth inhibition above about 70%; inactive = the rest.
experiment: NCI Yeast Anticancer Drug Screen. Data for the mlh1 rad18 strain (AID 175); conditions: S. cerevisiae mlh1 rad18 strain growth inhibition; at 50.0 µM (retest, dose inferred, filed as 5.0); hits give high values
Procedure, shortened: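 Cells of a genetically altered yeast strain, deficient in DNA damage repair, were treated with compound. Their growth was then compared with that of vehicle-treated cultures to give inhibition.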

Compound	growth inhibition
CCSC1(SCC)C(=O)OC2=C(CCCC2)C1N1CCOCC1 (stereo not given)	24%
NC(=O)C(CCc1cccc2ccccc12)c1ccccc1 (stereo not given)	14%
NC(CCCCCC(N)C(=O)O)C(=O)O (stereo not given)	-121%
CN(C)CC(CN(C)C)C(=O)C1CCCCC1	95% (active)
O=C1/C(=C/c2ccc([N+](=O)[O-])cc2)Sc2scc(-c3cccc([N+](=O)[O-])c3)[n+]21	99% (active)
CC(C)(C)c1cc(C(P(=O)(c2ccccc2)c2ccccc2)P(=O)(c2ccccc2)c2ccccc2)cc(C(C)(C)C)c1O	92% (active)
COC(=O)c1cc(=O)n(-c2ccccc2C(F)(F)F)c(SC)n1	95% (active)
CSC(SC)=C1C(=O)NC(Cc2ccccc2)C1=O (stereo not given)	68%
c1ccc(C(c2ccccc2)c2ccc3ccccc3n2)cc1	80% (active)
CN(C)c1nc(N(C)C)nc([N+](C)(C)C)n1	-7%
CCCNC(=S)N/N=C(/C)c1nccc2ccccc12	93% (active)
OC(CN1CCc2ccccc2C1)c1ccc2ccccc2c1 (stereo not given)	82% (active)
Nc1nc(N)c2nc(CNc3ccc(C(=O)NC(CCC(=O)O)C(=O)O)cc3)ccc2n1 (stereo not given)	8%
O=c1c2ccccc2c2ccccc2n1O	94% (active)
CC(=O)N1c2ccccc2Sc2ccc3ccc(C(=O)CCl)cc3c21	97% (active)
CC(NNC(=S)N1CC2CCC(CC2)C1)c1nccc2ccccc12 (stereo not given)	96% (active)
O=C1O/C(=C(\Cc2ccccc2)c2ccccc2)N(c2ccccc2)C1=O	21%
S=c1sc2ccccc2n1C=Nc1ccccc1	79% (active)
CSc1nc(NC2OC(CO)C(O)C(O)C2O)c(Cl)c(=O)[nH]1 (stereo not given)	-1%
C=CCN1/C(=C\C=C\c2ccc3cc(C)ccc3[n+]2CC=C)C=Cc2cc(C)ccc21	98% (active)

Compound	growth inhibition
S=c1[nH]nc(SCc2ccc(Cl)c(Cl)c2)c2[nH]cnc12	-16%
Nc1ccc(C(=O)/C=C/c2ccccn2)cc1	82% (active)
CCOC(=O)C(C(=O)O)(C(c1ccccc1)c1ccccc1)C(c1ccccc1)c1ccccc1	99% (active)
CSC(=S)n1nc(-c2ccccc2)c(N=Nc2ccc(Br)cc2)c1-c1ccccc1	19%
COc1ccc([N+](=O)[O-])cc1Nc1c2ccccc2nc2ccccc12	6%
C=CCN1/C(=C/C=C\c2sc3ccccc3[n+]2CC=C)Sc2ccccc21	98% (active)
COc1ccc(/C=C/C(C(=O)O)C(=O)O)cc1	89% (active)
CN(C)C(=O)c1cc(Br)cc(-c2ccccc2)c1O	92% (active)
Cc1cc(N=[N+]=[N-])c2cc(C3CCCCC3)ccc2n1	99% (active)
[Cu+2].[O-]/N=C/c1cccc(O)c1[O-].[O-]/N=C/c1cccc(O)c1[O-]	98% (active)
c1ccc(Cn2nnc(-c3ccccc3)c2-c2ccccc2)cc1	94% (active)
CCOc1ccc2nc(Cl)sc2c1	89% (active)
CCOC(=O)c1sc2c(c1O)c(=O)n(-c1ccccc1)c(=S)n2-c1ccccc1	98% (active)
O=C(O)c1c[nH]c2cc(Cl)ccc2c1=O	-4%
Cc1cc2c(cc1O)CC[C@@H]1[C@@H]2CC[C@]2(C)[C@@H](O)CC[C@@H]12	-22%
NC(=O)NOCC1NC(=O)NC1=O (stereo not given)	8%
CCOC(=O)c1cnc2cc3cccccc3n2c1=O	86% (active)
CC(CO)CCC(=O)C(C)C1C(=O)CC2CC3CC(O)CCC3(C)CC21C (stereo not given)	89% (active)
N#CSC#Cc1ccc(C#CSC#N)cc1	98% (active)
CCS/C(SC)=C(/c1ccccc1)[P+](c1ccccc1)(c1ccccc1)c1ccccc1	99% (active)

same assay, conditions: S. cerevisiae mlh1 rad18 strain growth inhibition; at 50.0 µM; hits give high values

Compound	growth inhibition
CCSC1(SCC)C(=O)OC2=C(CCCC2)C1N1CCOCC1 (stereo not given)	15.6%
NC(=O)C(CCc1cccc2ccccc12)c1ccccc1 (stereo not given)	98.4% (active)
NC(CCCCCC(N)C(=O)O)C(=O)O (stereo not given)	3.05%
CN(C)CC(CN(C)C)C(=O)C1CCCCC1	96.6% (active)
O=C1/C(=C/c2ccc([N+](=O)[O-])cc2)Sc2scc(-c3cccc([N+](=O)[O-])c3)[n+]21	91.1% (active)
CC(C)(C)c1cc(C(P(=O)(c2ccccc2)c2ccccc2)P(=O)(c2ccccc2)c2ccccc2)cc(C(C)(C)C)c1O	96.7% (active)
COC(=O)c1cc(=O)n(-c2ccccc2C(F)(F)F)c(SC)n1	99.5% (active)
CSC(SC)=C1C(=O)NC(Cc2ccccc2)C1=O (stereo not given)	83% (active)
c1ccc(C(c2ccccc2)c2ccc3ccccc3n2)cc1	37.5%
CN(C)c1nc(N(C)C)nc([N+](C)(C)C)n1	98.7% (active)
CCCNC(=S)N/N=C(/C)c1nccc2ccccc12	29.4%
OC(CN1CCc2ccccc2C1)c1ccc2ccccc2c1 (stereo not given)	45.3%
Nc1nc(N)c2nc(CNc3ccc(C(=O)NC(CCC(=O)O)C(=O)O)cc3)ccc2n1 (stereo not given)	-20.7%
O=c1c2ccccc2c2ccccc2n1O	98.3% (active)
CC(=O)N1c2ccccc2Sc2ccc3ccc(C(=O)CCl)cc3c21	87.8% (active)
CC(NNC(=S)N1CC2CCC(CC2)C1)c1nccc2ccccc12 (stereo not given)	99.1% (active)
O=C1O/C(=C(\Cc2ccccc2)c2ccccc2)N(c2ccccc2)C1=O	28.8%
S=c1sc2ccccc2n1C=Nc1ccccc1	98.3% (active)
CSc1nc(NC2OC(CO)C(O)C(O)C2O)c(Cl)c(=O)[nH]1 (stereo not given)	1.05%
C=CCN1/C(=C\C=C\c2ccc3cc(C)ccc3[n+]2CC=C)C=Cc2cc(C)ccc21	89.2% (active)

Compound	growth inhibition
S=c1[nH]nc(SCc2ccc(Cl)c(Cl)c2)c2[nH]cnc12	5.2%
Nc1ccc(C(=O)/C=C/c2ccccn2)cc1	27.9%
CCOC(=O)C(C(=O)O)(C(c1ccccc1)c1ccccc1)C(c1ccccc1)c1ccccc1	99% (active)
CSC(=S)n1nc(-c2ccccc2)c(N=Nc2ccc(Br)cc2)c1-c1ccccc1	-10.2%
COc1ccc([N+](=O)[O-])cc1Nc1c2ccccc2nc2ccccc12	41%
C=CCN1/C(=C/C=C\c2sc3ccccc3[n+]2CC=C)Sc2ccccc21	91.8% (active)
COc1ccc(/C=C/C(C(=O)O)C(=O)O)cc1	78% (active)
CN(C)C(=O)c1cc(Br)cc(-c2ccccc2)c1O	51.8%
Cc1cc(N=[N+]=[N-])c2cc(C3CCCCC3)ccc2n1	96.8% (active)
[Cu+2].[O-]/N=C/c1cccc(O)c1[O-].[O-]/N=C/c1cccc(O)c1[O-]	94% (active)
c1ccc(Cn2nnc(-c3ccccc3)c2-c2ccccc2)cc1	87.5% (active)
CCOc1ccc2nc(Cl)sc2c1	79% (active)
CCOC(=O)c1sc2c(c1O)c(=O)n(-c1ccccc1)c(=S)n2-c1ccccc1	95% (active)
O=C(O)c1c[nH]c2cc(Cl)ccc2c1=O	12.2%
Cc1cc2c(cc1O)CC[C@@H]1[C@@H]2CC[C@]2(C)[C@@H](O)CC[C@@H]12	50%
NC(=O)NOCC1NC(=O)NC1=O (stereo not given)	-16.3%
CCOC(=O)c1cnc2cc3cccccc3n2c1=O	93.3% (active)
CC(CO)CCC(=O)C(C)C1C(=O)CC2CC3CC(O)CCC3(C)CC21C (stereo not given)	90.3% (active)
N#CSC#Cc1ccc(C#CSC#N)cc1	89.2% (active)
CCS/C(SC)=C(/c1ccccc1)[P+](c1ccccc1)(c1ccccc1)c1ccccc1	91.8% (active)

— PubChem BioAssay (NCI)
